# Results: PubChem BioAssay (NCATS)
# Values without a mark were called inactive. Records with an inconclusive call do not appear. A call without a number means that no potency is given here. Calls of active or inactive are those of the source. The call rests on the fitted dose curve; in most records, active means well fitted curve in the direction sought with a large enough effect; inconclusive means small, poorly fitted or top-dose-only effect, or another doubt; inactive means no such curve, though single readings can be large; an effect the other way counts as inactive or inconclusive.
# What was measured:
# [1] = tested on: Zika virus NS2B-NS3 protease (linked construct); test: Primary screen NINDS Rhodamine qHTS for Zika virus inhibitors (AID 1347160); further: potency means the concentration at half of the fitted maximal effect; nearly all actives have a fitted effect of over 55% in size
# Method in brief: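 Aprotinin served as in-plate control. Conditions: 25 nM linked NS2B-NS3, pH 8.0 Tris buffer, titrated compounds, 15 min preincubation and 15 min reaction with 1.5 microM Rhod110 substrate at room temperature.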
# [2] = OV-KATE Cancer Cell Toxicity qHTS against the NCATS CANVASS Library (AID 1347345)
# Method in brief: (§1)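 Per well, 1000 cells; exposure 72 h with compound at 11 final concentrations; readout CellTiter-Glo luminescence.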
# [3] = U-118MG Cancer Cell Toxicity qHTS against the NCATS CANVASS Library (AID 1347351); further: potency means the concentration at half of the fitted maximal effect
# Method in brief: as §1
# [4] = A2780 Cisplatin Sensitive Ovarian Cancer Cell Toxicity qHTS against the NCATS CANVASS Library (AID 1347353); further: nearly all actives have a fitted effect of over 60% in size; further: potency means the concentration at half of the fitted maximal effect
# Method in brief: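 Quantitative HTS format: eleven compound concentrations applied to pre-seeded cells, 72 h incubation at 37 °C, then ATP detection by luminescence.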
# [5] = UWB1.289-WTBRCA1 Cancer Cell Toxicity qHTS against the NCATS CANVASS Library (AID 1347354)
# Method in brief: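 Using an ATP-based luminescent reagent after three days of treatment, toxicity is scored across an eleven-concentration range in wells holding 1000 cells each.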
# [6] = HEK293 18hr Apoptosis Induction qHTS against the NCATS CANVASS Library (AID 1347357)
# Method in brief: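 Caspase-3/7 luminescence (DEVD substrate, Caspase-Glo) after 18 h compound exposure of HEK293 cells, 500 cells/well; 11-point series; doxorubicin titration as control.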
# [7] = HEK293 12hr Apoptosis Induction qHTS against the NCATS CANVASS Library (AID 1347361)
# Method in brief: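 500 HEK293 cells/well; cpds pin-transferred, 11-pt conc series; 12 h, 37 degrees C/5% CO2; Caspase-Glo 3/7 added, 15 min RT dark; luminescence.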
# [8] = KB-8-5-11 Cancer Cell Toxicity qHTS against the NCATS CANVASS Library (AID 1347364); further: nearly all actives have a fitted effect of over 75% in size; further: potency means the concentration at half of the fitted maximal effect
# Method in brief: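 Luminescent ATP signal (CellTiter-Glo, 10 min at room temperature) measured cell survival of KB-8-5-11 after 72 hr compound treatment. For confirmation, the cells were also grown with 1uM tariquidar.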
# [9] = SDT Cancer Cell Toxicity qHTS against the NCATS CANVASS Library (AID 1347365); further: nearly all actives have a fitted effect of over 60% in size; further: potency means the concentration at half of the fitted maximal effect
# Method in brief: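 Canine SDT glioma cell toxicity was scored by ATP-dependent luminescence after a 72 hr incubation with an 11-point compound series.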
# [10] = MCF7 Cancer Cell Toxicity qHTS against the NCATS CANVASS Library (AID 1347369)
# Method in brief: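 Luminescent ATP signal (CellTiterGlo) served as the cytotoxicity read-out after MCF7 breast cancer cells had been incubated 72 hr at 37C with natural products in an 11-point titration.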
# [11] = qHTS for activators of Nrf2/ARE signaling pathway screened against the NCATS CANVASS Library (AID 1347391); further: nearly all actives have a fitted effect of over 60% in size; further: potency means the concentration at half of the fitted maximal effect
# Method in brief: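 Activation of Nrf2/ARE was scored in ARE-bla HepG2 cells after 16 h compound exposure using CCF4 beta-lactamase fluorescence ratio readings.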
# [12] = qHTS for inhibitors of Wild type Zika virus screened against the NCATS CANVASS Library (AID 1347396);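 further: ATP luminescence of surviving cells so rescue from viral cell killing; series mostly up to about 46 µM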
# Method in brief: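 Vero 766 cells, 1000/well, o/n attach; cpds pin-transferred (11-pt qHTS); WT Zika added; 72 h, 37C, 5% CO2; CellTiter Glo lumi. Uninfected + vehicle = 100% inhibition.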
# [13] = Viability qHTS for inhibitors of the SERCaMP assay screened against the NCATS CANVASS Library (AID 1347400); further: nearly all actives have a fitted effect of over 70% in size; further: potency means the concentration at half of the fitted maximal effect
# Method in brief: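 Measures loss of viability in SERCaMP reporter SH-SY5Y cells treated for 48 h with compounds; luminescent ATP detection by CellTiter-Glo.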
# [14] = OV-SAHO Cancer Cell Toxicity qHTS against the NCATS CANVASS Library (AID 1347348); further: nearly all actives have a fitted effect of over 55% in size; further: potency means the concentration at half of the fitted maximal effect
# Method in brief: as §1
# [15] = SW1088 Cancer Cell Toxicity qHTS against the NCATS CANVASS Library (AID 1347350); further: potency means the concentration at half of the fitted maximal effect; nearly all actives have a fitted effect of over 75% in size
# Method in brief: as §1
# [16] = HPAF-II 12hr Apoptosis Induction qHTS against the NCATS CANVASS Library (AID 1347358)
# Method in brief: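 Twelve-hour compound exposure of HPAF-II cells in DMEM with 10% FBS, then luminescent Caspase-Glo 3/7 detection after 15 min at room temperature; doxorubicin control.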
# [17] = target: Luciferin 4-monooxygenase (Photinus pyralis) (UniProt P08659); test: Firefly luciferase counterscreen qHTS: Assay Interference Panel against the NCATS CANVASS Library (AID 1347363); further: series mostly up to about 57 µM
# Chain of Luciferin 4-monooxygenase (Photinus pyralis) (P08659 whole entry, looked up): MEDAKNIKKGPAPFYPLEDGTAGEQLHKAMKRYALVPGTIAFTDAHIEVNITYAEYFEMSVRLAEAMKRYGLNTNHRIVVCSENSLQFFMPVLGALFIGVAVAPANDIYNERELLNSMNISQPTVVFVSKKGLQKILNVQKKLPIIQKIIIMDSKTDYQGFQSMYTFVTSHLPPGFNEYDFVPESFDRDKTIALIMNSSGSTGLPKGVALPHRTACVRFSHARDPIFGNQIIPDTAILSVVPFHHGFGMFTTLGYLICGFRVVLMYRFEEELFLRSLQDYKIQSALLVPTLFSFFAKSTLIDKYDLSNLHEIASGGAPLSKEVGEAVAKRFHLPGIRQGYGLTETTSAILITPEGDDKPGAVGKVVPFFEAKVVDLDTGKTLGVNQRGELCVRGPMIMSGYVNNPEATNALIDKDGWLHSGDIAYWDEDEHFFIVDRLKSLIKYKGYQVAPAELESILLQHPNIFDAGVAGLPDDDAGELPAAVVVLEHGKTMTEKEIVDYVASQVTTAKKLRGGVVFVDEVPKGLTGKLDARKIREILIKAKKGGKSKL
# Method in brief: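 Purified P. pyralis luciferase was added to compounds (11-point series) preincubated 15 min at room temperature with substrate containing 0.013 mM D-luciferin and 0.013 mM ATP; luminescence was read after 5 min.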
# [18] = qHTS for Hypoxia signaling pathway (HIF-1) antagonists against the NCATS CANVASS Library (AID 1347374); further: nearly all actives have a fitted effect of over 60% in size; further: potency means the concentration at half of the fitted maximal effect
# Method in brief: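 Beta-lactamase reporter under HRE control in ME-180 cells; CoCl2 stimulus (60 uM solution as added), compounds 11-pt qHTS, 17 h 37C. CCF4 dye 2 h RT, 460/530 nm emission. CellTiter-Glo viability in same wells.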
# [19] = qHTS for Antimalaria activity screened against the NCATS CANVASS Library (AID 1347380); further: nearly all actives have a fitted effect of over 40% in size; further: potency means the concentration at half of the fitted maximal effect
# Method in brief: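 Measures proliferation or cytotoxicity against Dd2 blood stages in 72 h cultures, 11-point qHTS dosing, with SYBR Green fluorescence as read-out; dihydroartemisinin titration served as control.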
# [20] = Redox Reaction Profiling qHTS: Assay Interference Panel against the NCATS CANVASS Library (AID 1347401); further: potency means the concentration at half of the fitted maximal effect
# Method in brief: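 Quantitative HTS over an 11-point series was run in HEPES pH 7.3 with 50 mM NaCl, 200 uM DTT and 5 uM resazurin. Initial and 15-min resorufin fluorescence readings were taken.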
SMILES,Potency [1],Potency [2],Potency [3],Potency [4],Potency [5],Potency [6],outcome [7],Potency [8],Potency [9],Potency [10],Potency [11],outcome [12],Potency [13],Potency [14],Potency [15],Potency [16],Potency [17],Potency [18],Potency [19],Potency [20]
CC(C)C[C@@H]1c2c(O)c(C=O)c(O)c(C=O)c2O[C@]2(C)C=C[C@@H](C(C)C)C[C@H]12,13.9 µM (active),inactive,inactive,inactive,inactive,inactive,inactive,inactive,inactive,inactive,inactive,inactive,inactive,–,–,–,–,–,–,–
CCC(=O)CCCCC[C@@H]1NC(=O)[C@H]2CCCCN2C(=O)[C@H](C(C)C)NC(=O)[C@H](Cc2cn(OC)c3ccccc23)NC1=O,13.9 µM (active),–,3.75 µM (active),5.26 µM (active),–,inactive,–,–,7.43 µM (active),–,inactive,–,15.2 µM (active),14.9 µM (active),13.3 µM (active),inactive,inactive,inactive,0.747 µM (active),inactive
O[C@H]1c2ccccc2-c2c3c(cc4c2[C@@H]1NCC4)OCO3,49.3 µM (active),inactive,–,11.8 µM (active),inactive,inactive,–,–,18.7 µM (active),–,18.6 µM (active),–,38.1 µM (active),inactive,–,inactive,–,18.8 µM (active),–,19.2 µM (active)
Cc1occ2c1C(=O)c1c(cc(O)c(O)c1O)C2=O,13.9 µM (active),inactive,13.3 µM (active),–,inactive,–,inactive,–,1.05 µM (active),inactive,–,inactive,inactive,–,5.95 µM (active),–,–,–,–,–
C/C=C(/C)c1c(Cl)c(O)c(C)c2c1Oc1c(Cl)c(O)c(Cl)c(C)c1C(=O)O2,1.96 µM (active),inactive,inactive,–,inactive,inactive,inactive,–,–,inactive,inactive,–,inactive,inactive,18.8 µM (active),inactive,inactive,10.6 µM (active),inactive,–
C/C=C(/C)c1c(Cl)c(OC)c(C)c2c1Oc1c(Cl)c(O)c(Cl)c(C)c1C(=O)O2,1.39 µM (active),inactive,inactive,–,–,inactive,inactive,–,inactive,–,inactive,–,inactive,–,13.3 µM (active),inactive,–,10.6 µM (active),inactive,inactive
COc1cc(O)c(C(=O)[C@@H]2[C@H](CC=C(C)C)C(C)=CC[C@H]2c2ccccc2)c(O)c1,15.6 µM (active),–,7.49 µM (active),–,–,–,inactive,16.6 µM (active),–,–,inactive,–,–,23.6 µM (active),5.95 µM (active),–,–,–,6.66 µM (active),–
